High-throughput results: PubChem BioAssay, National Center for Advancing Translational Sciences (NCATS)
Compounds with a hit are over-represented: about 21% of the library has one in this group of screens.
Pf growth 96h – P. falciparum growth inhibition at 96 hours; P. falciparum luciferase reporter growth, 96 h; Potency, µM (series often up to 28.7 µM), inactives show at the top dose activity change, negative = inhibition, usual class: inhibitors; 6.9% of 320,000 active; note: potency is the fitted concentration of half-maximal effect; % is set by controls: 0 for no effect and ±100 for the full control effect
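Luminescence readout: decreased luciferase signal marks inhibited growth of reporter-expressing P. falciparum in infected red cells (2% hematocrit, 0.05% parasitemia final), exposed to compound two generations (96 h, 37 C, 5% CO2).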
Pf growth 48h – P. falciparum growth inhibition at 48 hours (one generation); P. falciparum luciferase growth in erythrocytes, 48 h; Potency, µM (doses to about 28.7 µM), inactives show top-dose activity change, negative = inhibition, hits mostly inhibitors; 5.9% of 310,000 active; note: potency is the fitted concentration of half-maximal effect; % is set by controls: 0 for no effect and ±100 for the full control effect
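Here the parasites carry a stable luciferase gene and grow inside erythrocytes in Albumax-based RPMI medium with compound for one erythrocytic cycle. Activity is scored as loss of luminescent signal.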
CHX counter – counter-screen for Shiga toxin inhibitors: cycloheximide protein synthesis inhibition. 12% of 300,000 active. cell reporter, cycloheximide protein synthesis inhibition counterscreen. max response, %. AID 2314; in the data active = max response mostly above about 13%, no sharp cut-off; inactive = mostly below about 14%; note: read at 38.3 µM for the half of the compounds with a filed dose; 0% is about no effect
NS1 inh – inhibitors of influenza NS1 protein function; Potency, µM (doses to about 46.1 µM), inactives show top-dose activity, positive = more growth; AID 2326; 0.4% of 270,000 active; calls by dose curve; note: potency is the fitted concentration of half-maximal effect; actives are rising curves; nearly all actives have a fitted effect of over 50% in size
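OD600 was taken as the measure of yeast growth restored by compound in an NS1-expressing S. cerevisiae strain. Cells had been washed out of glucose medium and diluted 1:100 into galactose -URA medium, pH 6.0.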
Sm TGR inh – inhibitors of Schistosoma mansoni thioredoxin glutathione reductase. Q962Y6. purified TGR, DTNB reduction, TNB absorbance 405 nm. Potency, µM (top dose mostly 114 µM), without a hit: top-dose activity change, negative = inhibition, hits mostly inhibitors. 3% of 360,000 active. AID 485364; note: potency is the fitted concentration of half-maximal effect; % is set by controls: 0 for no effect and ±100 for the full control effect; nearly all actives have a fitted effect of over 60% in size
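TGR 20 nM + NADPH 100 uM (dispensed conc.), cpd preinc 15 min RT; start with NADPH (500 uM addition) then DTNB (15 mM addition). Kinetic TNB absorbance, 405 nm filter. Four-parameter Hill fit across titration.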
Shiga toxin inh – inhibitors of Shiga toxin in Vero cells; 9.2% of 290,000 active; Vero cells, Shiga toxin protein synthesis inhibition reporter; inhibition, % at 38.7 µM; in the data active = inhibition mostly above about 28%, no sharp cut-off; inactive = mostly below about 43%; note: 0% is about no effect
Numbers without * were called inactive; [ ] = dose if it differs, or a comment. Unless noted, calls come from the whole dose curve; as a rule, active = well fitted curve in the direction sought with a large enough effect; inconclusive = small, poorly fitted or top-dose-only effect, or another doubt; inactive = no such curve, though single readings can be large; an effect the other way counts as inactive or inconclusive.

For Cc1cc(C)c2c(-n3cccc3)c(C(=O)NCCCN3CCCCC3C)sc2n1 (centres undefined) the results were Sm TGR inh 10%.
Screening O=S1(=O)c2ccccc2N(Cc2cccc(C(F)(F)F)c2)c2ccccc21 returned Sm TGR inh -1%.
For Cc1cc(C(F)(F)F)n2nc(C)c(-c3ccc(Cl)cc3)c2n1 the results were Pf growth 96h -100%, Pf growth 48h 1%, CHX counter -3, NS1 inh 16%, Sm TGR inh -5% and Shiga toxin inh -28.
`CCOC(=O)C1(C)NC(c2cccs2)C2C(=O)N(c3ccc(OC)cc3)C(=O)C21` (centres undefined) gave Pf growth 96h inconclusive, Pf growth 48h 3%, CHX counter -3, NS1 inh -4%, Sm TGR inh 11% and Shiga toxin inh -10.
Cc1ccc2cc(CNC(C)C)c(=O)[nH]c2c1 was read as Pf growth 96h 5.2µM*, CHX counter -1, NS1 inh 1%, Sm TGR inh 0%[11.4 µM] and Shiga toxin inh -5.
For Cc1cccc(C(=O)Nc2nccs2)c1[N+](=O)[O-] the results were Pf growth 96h inconclusive, Pf growth 48h 22%, CHX counter 0, NS1 inh 2%, Sm TGR inh 5% and Shiga toxin inh -6.
Screening Nc1nc(-c2nonc2N)no1 returned Pf growth 96h 21%, Pf growth 48h 16%, CHX counter -1, Sm TGR inh -10% and Shiga toxin inh -6.
For Cc1cccc(NC(=O)NC(C)C(c2ccccc2)N2CCN(C)CC2)c1 (centres undefined) the results were Pf growth 96h 34%[5.75 µM], Pf growth 48h 33%[5.75 µM], CHX counter 2, Sm TGR inh 16% and Shiga toxin inh -1.
For COC(=O)c1ccc2c(c1)N(C)CCS2 the results were Pf growth 96h inconclusive, Pf growth 48h -6%, CHX counter -1, NS1 inh -7%, Sm TGR inh -2% and Shiga toxin inh 8.
CC(C)Nc1cc(C(F)(F)F)nc(-c2ccccn2)n1 was read as Pf growth 96h 4.1µM*, Pf growth 48h 5.2µM*, CHX counter -3, NS1 inh 18%, Sm TGR inh -25% and Shiga toxin inh -3.
Screening O=C(CN1C(=O)C2C3CCC(C3)C2C1=O)NCc1ccco1 (centres undefined) returned Pf growth 96h 22%, Pf growth 48h 31%, CHX counter 11, NS1 inh 2%, Sm TGR inh -7% and Shiga toxin inh 43*.
`Cc1ccc(C(=O)CCC(=O)NC2CCCC(C)C2C)cc1` (centres undefined) gave Pf growth 96h 40%, Pf growth 48h 0%, CHX counter 0, NS1 inh 5%, Sm TGR inh -1% and Shiga toxin inh -2.
`Cc1nc(-c2ccccn2)nc(SCC(=O)c2ccccc2)c1Cl` gave Pf growth 96h 5.2µM*, Pf growth 48h 15µM*, CHX counter -2, NS1 inh -7%, Sm TGR inh -4% and Shiga toxin inh -14.
For CC1CCCN(C(=S)NCCc2ccccc2)C1 (centres undefined) the results were Pf growth 96h 60%, Pf growth 48h 39%, CHX counter 26*, NS1 inh -80%, Sm TGR inh -27% and Shiga toxin inh 54*.
`O=C(Nc1ccc(S(=O)(=O)NCc2ccco2)cc1)c1cccc(F)c1` gave Pf growth 96h 26%, Pf growth 48h 25%, CHX counter 18, NS1 inh 4%, Sm TGR inh inconclusive and Shiga toxin inh 37*.
`CCN(C(=O)c1ccc2c(Cl)c3c(nc2c1)CCC3)c1ccc(C)c(C)c1` gave Pf growth 96h 10µM*, Pf growth 48h inconclusive, CHX counter -3, NS1 inh inconclusive, Sm TGR inh -2% and Shiga toxin inh -13.
Screening CC(C1CC1)N(Cc1ccccc1)C(=S)Nc1ccccc1Cl (centres undefined) returned Pf growth 96h 12µM*, Pf growth 48h inconclusive, CHX counter -8, Sm TGR inh 3% and Shiga toxin inh -13.
`COc1ccc(C(=O)NCCCCCCNC(=O)c2ccc(OC)cc2)cc1` gave Pf growth 96h 35%, Pf growth 48h 52%, CHX counter 16*, NS1 inh -4%, Sm TGR inh -12% and Shiga toxin inh 41.
`COC(=O)CCc1c(COC(C)=O)[nH]c(C(=O)OCc2ccccc2)c1C` gave Pf growth 96h inconclusive, Pf growth 48h inconclusive, CHX counter -7, NS1 inh -2%, Sm TGR inh 3.5µM* and Shiga toxin inh -9.
Cc1c(C(=O)NC2CCN(Cc3ccccc3)C2)oc2ccc(Br)cc12 (centres undefined) was read as Pf growth 96h 25%, Pf growth 48h -3%, CHX counter 14*, NS1 inh -9%, Sm TGR inh 8% and Shiga toxin inh 78*.
For CC(C)(C)OC(=O)[C@H]1[C@H](c2ccc([N+](=O)[O-])cc2)C2(C(=O)c3ccccc3C2=O)C2c3ccccc3C=NN21 (some centres undefined) the results were Pf growth 96h 1.9µM*, Pf growth 48h 13µM*, CHX counter 12*, NS1 inh 1%, Sm TGR inh -16% and Shiga toxin inh 42.
For Cc1cc(C)c(S(=O)(=O)N2CCCC2=O)cc1N(C)S(C)(=O)=O the results were Pf growth 96h 28%, Pf growth 48h 24%, CHX counter 2, NS1 inh 1%, Sm TGR inh -6% and Shiga toxin inh -6.
Screening CC(=O)c1c(C)[nH]c(C(=O)OCc2ccc([N+](=O)[O-])cc2)c1C returned Pf growth 96h 14%, Pf growth 48h 12%, CHX counter 15*, NS1 inh 1%, Sm TGR inh -30% and Shiga toxin inh 56*.
CCN(CC)CCN(C(=O)c1ccco1)c1nc2c(C)cccc2s1 was read as Sm TGR inh 0%.
CC(=O)c1cccc(N(C(=O)Cn2nnc3ccccc32)C(C(=O)NCc2ccccc2)c2ccc(F)cc2)c1 (centres undefined) was read as Sm TGR inh -4%.
Cn1nc(C(C)(C)C)c([N+](=O)[O-])c1C(=O)Nc1cccc2ccccc12 was read as Pf growth 96h 12µM*, Pf growth 48h 12µM*, CHX counter -2, NS1 inh -6%, Sm TGR inh 14% and Shiga toxin inh -4.
Screening Cc1cc(N2CCN(C)CC2)nc2ccc(NC(=S)N3CCN(c4ccc(F)cc4)CC3)cc12 returned Pf growth 96h 3.7µM*, Pf growth 48h -17%, CHX counter -4, Sm TGR inh 1% and Shiga toxin inh -32.
Cc1ccc(OCC(=O)Nc2nc(-c3ccccn3)cs2)c(C)c1 was read as Pf growth 96h inconclusive, Pf growth 48h -18% and Sm TGR inh -24%.
O=C(N/N=C/c1ccccc1C(F)(F)F)c1ccc2nc[nH]c2c1 was read as Pf growth 96h -22%, Pf growth 48h inconclusive, CHX counter 49*, NS1 inh 18%, Sm TGR inh -4% and Shiga toxin inh 29*.
